Test results from PubChem BioAssay AID449762 (Southern Research Specialized Biocontainment Screening …, 2010).
Values joined by “and” are separate entries in the source; they are usually repeats but may differ in a detail not shown here. Identical values can stand only once. Screen size: about 330,000 compounds; about 1,900 (0.58%) were called active. Not shown: some 4% with an inconclusive outcome. Not all results are given here. Measured potencies and affinities stand elsewhere. Values without a mark were called inactive. No stated cut-off is given here; in the data, inconclusive means inhibition above about 70% without an active follow-up result; inactive means below that.

Assay: M. tuberculosis growth inhibition, HTS (AID 449762);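 further: bacterial growth assessed after seven days of incubation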
Conditions: M. tuberculosis H37Rv growth inhibition, 7H9 media; at 25 µM; hits give high values

Compound | inhibition
CC(C)(C)c1ccc(OCCC(=O)NC2=NCCS2)cc1 | 48.1%
CCOc1ccc(OCCCC(=O)NC2=NCCS2)cc1 | 1.39%
O=c1ccc(-c2ccccc2)nn1Cc1ccccc1F | 4.51%
COc1ccc(-c2cc(C(=O)NC(C)c3ccccn3)c3ccccc3n2)cc1OC (configuration not stated) | -9.49%
CC1=NN(c2ccccc2)C(=O)C1C(=O)c1cc([N+](=O)[O-])cc([N+](=O)[O-])c1 (configuration not stated) | -4.74%
CCCCCCCN1N=C(C)C(C(=O)c2ccccc2)C1=O (configuration not stated) | 64.7%
CN1CC(=O)N2C(c3cccc([N+](=O)[O-])c3)c3[nH]c4ccccc4c3C[C@H]2C1=O (some centres not stated) | 6.28%
CCOc1cc2c3c(c1)C1(Nc4ccccc4S1)C(=O)N3C(C)(C)CC2C (configuration not stated) | 22.3%
CCOc1cc2c3c(c1)C1(OCCO1)C(=O)N3C(C)(C)CC2C (configuration not stated) | 8.79%
O=C(CN1CCN(c2ccccc2)CC1)NC(=O)NCc1ccco1 | -5.69%
CC(=O)Nc1ccc(S(=O)(=O)N(C)CC(=O)NC2=NCCS2)cc1 | -7.06%
CC1=NC(C)(C)Cc2ccccc21 | -5.42%
CC1(C)CC(=O)C(C2=NC(C)(C)Cc3ccccc32)=C(O)C1 | -7.77%
O=C(CN(C(=O)c1ccccc1)N1C(=O)CCC1=O)c1cccs1 | -6.33%
CN1CC(=O)N(CC(=O)N2N=C(c3ccc(Cl)cc3)CC2c2ccco2)C1=O (configuration not stated) | 22.3%
CCC1(CC)NC(=O)N(CC(=O)N2N=C(c3ccc(Cl)cc3)CC2c2ccco2)C1=O (configuration not stated) | 3.27%
O=C(N[C@@H]1C/C=C\C[C@@H](CC(=O)N(CCO)Cc2ccccc2)C(=O)N[C@@H](c2ccccc2)COC1=O)OCC1c2ccccc2-c2ccccc21 | 3.32%
COc1cc2sc(-c3ccc(S(C)(=O)=O)cc3)c(C(=O)NCCCCO)c2cc1OC | 4.06%
CCc1c(C)nc(N2CCN(c3cccc(OC)c3)CC2)[nH]c1=O | -3.6%

Compound | inhibition
O=c1c2ccccc2nc(-c2ccc([N+](=O)[O-])cc2)n1O | 30.3%
Cc1ccc(-c2nc3ccc(Cl)cc3c(=O)n2O)cc1 | 54.8%
CSCCCNC(=S)Nc1ccc(N2CCOCC2)cc1N1CCOCC1 | 6.87%
Cc1cc(C)c(C(=O)COC(=O)c2nn(C)c(=O)c3ccccc23)cc1C | -5.14%
Cc1ccc(Sc2ccc(C(=O)N3CCOCC3)cc2[N+](=O)[O-])cc1 | 0.73%
O=C(O)/C=C/C(=O)Nc1ccc(O)cc1 | -6.75%
O=C(O)/C=C/C(=O)Nc1ccc(C(=O)c2ccccc2)cc1 | 3.27%
CC(=O)C[C@H](O)CC(=O)[C@H]1OC(=O)[C@H](C)CCCCc2ccccc21 | -1.44%
O=C(O)c1cc(N/N=C/c2ccc(-c3ccc(F)cc3)o2)ccc1Cl | 13.7%
CCCn1c(CCC(=O)Nc2ccccc2Cc2ccccc2)nc2cc(S(=O)(=O)N3CCOCC3)ccc21 | -3.41%
COc1ccc2noc3c2c1C(=O)c1ccccc1-3 | 38.9%
CCOc1ccc2noc3c2c1C(=O)c1ccccc1-3 | 6.97%
NC(=O)COc1ncnc2scc(-c3ccc(F)cc3)c12 | -9.11%
c1ccc(-c2nccc(-c3ccc(-n4cnc5ccccc54)cc3)n2)cc1 | 16%
c1ccc2c(c1)ncn2-c1ccc(-c2ccnc(-c3ccncc3)n2)cc1 | -0.53%
CCN(CC)S(=O)(=O)c1cccc(C(=O)NCCCn2ccnc2)c1 | 3.66%
CN1CCc2cccc3c2[C@H]1Cc1ccc(O)c(O)c1-3 | 29.9% and 14.3% and 5.91%
CN1CCc2cccc3c2C1Cc1ccc(O)c(O)c1-3 (configuration not stated) | 35.5%
COCCCNc1ncnc2sc3c(c12)CCC(C)C3 (configuration not stated) | 13.1%

Compound | inhibition
CC1CCc2c(sc3ncnc(NCCN4CCOCC4)c23)C1 (configuration not stated) | 1.22%
COc1cc(C)cc(CN2CC=C(c3ccccc3)CC2)c1O | 4.09%
Cn1nc(C(=O)NCC(c2cccs2)N2CCOCC2)c2ccccc2c1=O (configuration not stated) | -7.54%
CCc1c(C)nc2cc(-c3cc(OC)cc(OC)c3)nn2c1N1CCN(CCN2CCOCC2)CC1 | -1.99%
CCOCCN1CCN(c2c(C)c(C)nc3cc(-c4cc(OC)cc(OC)c4)nn23)CC1 | -16.2%
COc1ccc(OC)c(NC(=O)c2ccc(S(=O)(=O)N3CCN(C)CC3)cc2)c1 | -1.22%
Cc1ccc(CNS(=O)(=O)c2ccc(-n3cnnn3)c(C)c2)cc1 | 5.67%
COc1cc(OC)cc(-c2c(C#Cc3ccsc3)c3cc(-c4ccc(CN5CCOCC5)cc4)ccc3n2C)c1 | 1.54%
COc1cccc(-c2c(-c3cc(OC)cc(OC)c3)n(C)c3ccc(-c4cnc(N5CCOCC5)nc4)cc23)c1 | 6.76%
COc1ccc(NS(=O)(=O)c2cccc(C(=O)N3CCN(Cc4ccc5c(c4)OCO5)CC3)c2)cc1 | 12.7%
O=Cc1cn(-c2ccccc2)nc1-c1cccnc1 | -1.66%
O=C(/C=C/c1cn(-c2ccccc2)nc1-c1cccnc1)N1CCCCC1 | -0.1%
Cc1nc2c(-c3ccccc3)c(C)nn2c(C)c1CCC(=O)N1CCC2(CC1)OCCO2 | 8.75%
COc1cc(/C=C/C(=O)OCC(=O)NCCc2ccccc2)ccc1OC(F)F | -11.9%
N#C/C(=C/c1ccc(Sc2nc3ccccc3[nH]2)o1)c1cccc(F)c1 | 3%
N#C/C(=C\c1ccc(Sc2nc3ccccc3[nH]2)o1)c1ccccc1 | -1.33%
CCOC(=O)Cn1nc(C)n(-c2ccccc2)c1=O | -8.51%
C[C@H](Cc1ccccc1)Nc1ncnc2c1ncn2[C@@H]1O[C@H](CO)[C@@H](O)[C@H]1O | -4.76%
CN(C)c1ncnc2c1ncn2C1OC(CO)C(O)C1O (configuration not stated) | -4.17%
